# Test results published in PubChem BioAssay (EPA / NIEHS).
# Results filed as inconclusive are left out. Calls of active or inactive are those of the source. Rule for the calls, unless noted: active = hit-call score of the fitted dose curve at least 0.9, where 1 is the maximum; inconclusive = response in the unintended direction; inactive = score below 0.9.
# Experiments:
# [1] = read-out: ABC Transporter (ABCB11), ABCB11 (gene 8647); test: CLD_ABCB11_24hr: CellzDirect (CLD) Gene Expression Assay for ABC Transporter (ABCB11) at 24 hours (AID 2283674; active = hit-call score of the fitted dose curve at least 0.9, where 1 is the maximum; inactive = score below 0.9)
# How it was run: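 Primary human hepatocytes were dosed daily for two days, with 0.2% DMSO vehicle. ABCB11 mRNA induction was measured at 24 hours by quantitative nuclease protection assay with chemiluminescence. Gain of signal was fitted relative to DMSO.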
# [2] = CLD_ACTIN_6hr: CellzDirect (CLD) Gene Expression Assay for Baseline Control (Actin) at 6 hours (AID 2283676);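 note: active means increased actin mRNA relative to DMSO vehicle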
# How it was run: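 Primary human hepatocytes dosed with fresh chemical solutions (vehicle 0.2% DMSO), harvested at 6 h. Actin mRNA quantified by quantitative nuclease protection assay with chemiluminescent read-out, as background control relative to DMSO.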
# [3] = read-out: Cytochrome P450 2B6 (Homo sapiens) (UniProt P20813); test: CLD_CYP2B6_6hr: CellzDirect (CLD) Gene Expression Assay for xenobiotic metabolism (CYP2B6) at 6 hours (AID 2283677);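 note: actives raise CYP2B6 transcript above DMSO baseline so AC50 marks an inducer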
# How it was run: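 Primary human hepatocytes dosed with chemicals at multiple concentrations, vehicle 0.2% DMSO; CYP2B6 mRNA induction measured 6 h after dosing by quantitative nuclease protection assay with chemiluminescence, gain of signal fitted relative to DMSO.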
# [4] = CCTE_Padilla_ZF_144hpf_TERATOSCORE: (Legacy) CCTE's 144 Hour Post-fertilization zebrafish Assay Teratoscore, Padilla Lab (AID 2283679; active = hit-call score of the fitted dose curve at least 0.9, where 1 is the maximum; inactive = score below 0.9;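 for AC50: zebrafish embryos with chorions exposed by immersion from 6-8 hpf to 5 dpf with daily renewal; teratogenicity score from eye scoring of death hatching and malformations at 144 hpf; higher score means more developmental defects relative to DMSO baseline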)
# How it was run: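 Larvae scored by eye at 144 hpf for death, hatching and malformations after a day in clean Hanks'. Before that, daily-renewed exposure at 80 uM (0.4% DMSO, 26C) from roughly 6-8 hpf through 5 dpf, 4 embryos per chemical.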
# [5] = read-out: Glyceraldehyde-3-phosphate dehydrogenase (Homo sapiens) (UniProt P04406); test: CLD_GAPDH_6hr: CellzDirect (CLD) Gene Expression Assay for Baseline Control (Glyceraldehyde 3-phosphate dehydrogenase) at 6 hours (AID 2283681);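 note: active means increased signal relative to DMSO vehicle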
# How it was run: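 Primary human hepatocytes from two donor preparations, dosed at multiple concentrations with 0.2% DMSO vehicle; GAPDH mRNA measured 6 h after dosing by chemiluminescent quantitative nuclease protection assay (qNPA) on denatured lysates. Serves as background control; cytotoxicity annotated by morphology.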
# [6] = read-out: xenobiotic metabolism (CYP1A2), CYP1A2 (gene 1544); test: CLD_CYP1A2_24hr: CellzDirect (CLD) Gene Expression Assay for xenobiotic metabolism (CYP1A2) at 24 hours (AID 2283683)
# How it was run: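 Primary human hepatocytes from two donor preparations dosed daily with multiple concentrations of chemical, 0.2% DMSO vehicle. CYP1A2 mRNA at 24 h quantified by qNPA chemiluminescence; gain of signal analyzed relative to DMSO. Cytotoxicity flagged by phase-contrast morphology.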
# [7] = read-out: ABC Transporter (ABCB1), ABCB1 (gene 5243); test: CLD_ABCB1_24hr: CellzDirect (CLD) Gene Expression Assay for ABC Transporter (ABCB1) at 24 hours (AID 2283684)
# How it was run: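 Primary human hepatocytes, two donor preparations, dosed daily with fresh solutions; vehicle 0.2% DMSO; harvested at 24 h. ABCB1 mRNA measured by quantitative nuclease protection assay (chemiluminescence); morphology-based cytotoxicity annotated.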
# [8] = read-out: Broad substrate specificity ATP-binding cassette transporter ABCG2 (Homo sapiens) (UniProt Q9UNQ0); test: CLD_ABCG2_24hr: CellzDirect (CLD) Gene Expression Assay for ABC Transporter (ABCG2) at 24 hours (AID 2283685)
# How it was run: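 Primary human hepatocytes were dosed daily with ToxCast chemicals at multiple concentrations (vehicle 0.2% DMSO). ABCG2 mRNA was measured at 24 h by qNPA chemiluminescence; induction was scored as gain of signal versus DMSO.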
# [9] = read-out: Cytochrome P450 2B6 (Homo sapiens) (UniProt P20813); test: CLD_CYP2B6_24hr: CellzDirect (CLD) Gene Expression Assay for xenobiotic metabolism (CYP2B6) at 24 hours (AID 2283686)
# How it was run: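 Primary human hepatocytes dosed daily for two days with fresh solutions, harvested at 24 hours; mRNA induction quantified by qNPA chemiluminescence, gain of signal vs 0.2% DMSO vehicle. Cytotoxicity annotated from phase-contrast morphology.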
# [10] = read-out: Cytochrome P450 2C19 (Homo sapiens) (UniProt P33261); test: CLD_CYP2C19_24hr: CellzDirect (CLD) Gene Expression Assay for xenobiotic metabolism (CYP2C19) at 24 hours (AID 2283687);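 note: activity means mRNA induction above DMSO vehicle baseline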
# How it was run: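 Primary human hepatocytes (two donor preparations) dosed daily with fresh test chemical in 0.2% DMSO vehicle; CYP2C19 mRNA induction measured at 24 h by quantitative nuclease protection assay with chemiluminescence, fitted for gain of signal versus DMSO.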
# [11] = read-out: Cytochrome P450 3A4 (Homo sapiens) (UniProt P08684); test: CLD_CYP3A4_24hr: CellzDirect (CLD) Gene Expression Assay for xenobiotic metabolism (CYP3A4) at 24 hours (AID 2283689)
# How it was run: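 Primary human hepatocytes from two donors dosed daily with fresh compound for two days, 0.2% DMSO vehicle. CYP3A4 mRNA at 24 hr by qNPA chemiluminescence; gain-of-signal fit versus DMSO, cytotoxicity flagged by morphology.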
# [12] = read-out: Glyceraldehyde-3-phosphate dehydrogenase (Homo sapiens) (UniProt P04406); test: CLD_GAPDH_24hr: CellzDirect (CLD) Gene Expression Assay for Baseline Control (Glyceraldehyde 3-phosphate dehydrogenase) at 24 hours (AID 2283692)
# How it was run: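 Primary human hepatocytes (two donor preparations) dosed daily for two days, 0.2% DMSO vehicle; GAPDH mRNA measured at 24 h by qNPA chemiluminescence as a background control, gain-of-signal fitted against DMSO.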
# [13] = read-out: sulfotransferase (SULT2A), SULT2A1 (gene 6822); test: CLD_SULT2A_24hr: CellzDirect (CLD) Gene Expression Assay for sulfotransferase (SULT2A) at 24 hours (AID 2283694)
# How it was run: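 Primary human hepatocytes from two donor preparations were dosed daily with fresh solutions, vehicle 0.2% DMSO. At 24 h, lysates went to quantitative nuclease protection (qNPA) with S1 digestion and chemiluminescent readout. Cytotoxicity was annotated from phase-contrast morphology.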
# [14] = read-out: organic anion transporter (SLCO1B1), SLCO1B1 (gene 10599); test: CLD_SLCO1B1_24hr: CellzDirect (CLD) Gene Expression Assay for organic anion transporter (SLCO1B1) at 24 hours (AID 2283690)
# How it was run: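 Primary human hepatocytes (two donor preparations) dosed daily for two days with chemicals at multiple concentrations, 0.2% DMSO vehicle. SLCO1B1 mRNA at 24 h measured by qNPA chemiluminescence; induction fitted relative to DMSO.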
# [15] = read-out: Cytochrome P450 2C19 (Homo sapiens) (UniProt P33261); test: CLD_CYP2C19_6hr: CellzDirect (CLD) Gene Expression Assay for xenobiotic metabolism (CYP2C19) at 6 hours (AID 2283678)
# How it was run: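 Primary human hepatocytes from two donor preparations were dosed daily, with 0.2% DMSO as vehicle, and harvested 6 h after dosing. CYP2C19 mRNA induction was measured by qNPA chemiluminescence and fitted as gain of signal against DMSO.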
# [16] = read-out: Cytochrome P450 3A4 (Homo sapiens) (UniProt P08684); test: CLD_CYP3A4_6hr: CellzDirect (CLD) Gene Expression Assay for xenobiotic metabolism (CYP3A4) at 6 hours (AID 2283680)
# How it was run: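 Primary human hepatocytes (two donor preparations) dosed; CYP3A4 mRNA harvested at 6 h and quantified by qNPA chemiluminescence. Gain of signal fitted against 0.2% DMSO vehicle; cytotoxicity flagged by phase-contrast morphology.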
# [17] = read-out: ABC Transporter (ABCB11), ABCB11 (gene 8647); test: CLD_ABCB11_6hr: CellzDirect (CLD) Gene Expression Assay for ABC Transporter (ABCB11) at 6 hours (AID 2283675);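 note: hits raise ABCB11 mRNA level so AC50 marks induction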
# How it was run: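 Human primary hepatocytes (two donor preparations) given fresh chemical daily at multiple concentrations, vehicle 0.2% DMSO. ABCB11 mRNA induction measured 6 h after dosing by qNPA chemiluminescence versus DMSO; cytotoxicity annotated from morphology.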
# [18] = read-out: ABC Transporter (ABCB1), ABCB1 (gene 5243); test: CLD_ABCB1_48hr: CellzDirect (CLD) Gene Expression Assay for ABC Transporter (ABCB1) at 48 hours (AID 2283695)
# How it was run: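 Primary human hepatocytes from two donor preparations dosed daily on two consecutive days with 0.2% DMSO vehicle. Harvest at 48 h. ABCB1 mRNA quantified by qNPA with chemiluminescence and fitted for gain of signal versus DMSO.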
# Cytochrome P450 3A4 (Homo sapiens), sequence (P08684 whole entry, looked up): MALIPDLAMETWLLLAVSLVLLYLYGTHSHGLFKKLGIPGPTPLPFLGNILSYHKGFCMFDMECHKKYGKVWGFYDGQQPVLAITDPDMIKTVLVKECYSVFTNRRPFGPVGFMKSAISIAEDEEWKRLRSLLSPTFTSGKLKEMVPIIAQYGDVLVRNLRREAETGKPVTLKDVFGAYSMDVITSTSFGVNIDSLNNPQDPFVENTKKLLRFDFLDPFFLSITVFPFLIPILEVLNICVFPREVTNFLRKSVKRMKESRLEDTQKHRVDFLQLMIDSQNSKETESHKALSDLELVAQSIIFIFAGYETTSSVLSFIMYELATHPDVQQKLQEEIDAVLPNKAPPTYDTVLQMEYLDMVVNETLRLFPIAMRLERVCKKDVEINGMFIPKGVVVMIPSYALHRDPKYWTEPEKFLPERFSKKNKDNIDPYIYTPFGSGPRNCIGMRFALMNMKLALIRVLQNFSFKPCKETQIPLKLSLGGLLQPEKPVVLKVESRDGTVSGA
# Glyceraldehyde-3-phosphate dehydrogenase (Homo sapiens), sequence (P04406 whole entry, looked up): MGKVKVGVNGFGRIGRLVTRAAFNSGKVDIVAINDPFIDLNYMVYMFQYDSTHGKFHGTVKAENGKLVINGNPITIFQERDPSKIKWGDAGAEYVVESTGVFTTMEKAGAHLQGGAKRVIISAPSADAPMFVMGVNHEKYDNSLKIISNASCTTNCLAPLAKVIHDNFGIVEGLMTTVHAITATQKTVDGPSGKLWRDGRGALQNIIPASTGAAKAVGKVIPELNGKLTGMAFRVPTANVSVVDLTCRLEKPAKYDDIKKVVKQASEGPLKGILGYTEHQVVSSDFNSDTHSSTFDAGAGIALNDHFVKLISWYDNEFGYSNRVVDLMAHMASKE
# Broad substrate specificity ATP-binding cassette transporter ABCG2 (Homo sapiens), sequence (Q9UNQ0 whole entry, looked up): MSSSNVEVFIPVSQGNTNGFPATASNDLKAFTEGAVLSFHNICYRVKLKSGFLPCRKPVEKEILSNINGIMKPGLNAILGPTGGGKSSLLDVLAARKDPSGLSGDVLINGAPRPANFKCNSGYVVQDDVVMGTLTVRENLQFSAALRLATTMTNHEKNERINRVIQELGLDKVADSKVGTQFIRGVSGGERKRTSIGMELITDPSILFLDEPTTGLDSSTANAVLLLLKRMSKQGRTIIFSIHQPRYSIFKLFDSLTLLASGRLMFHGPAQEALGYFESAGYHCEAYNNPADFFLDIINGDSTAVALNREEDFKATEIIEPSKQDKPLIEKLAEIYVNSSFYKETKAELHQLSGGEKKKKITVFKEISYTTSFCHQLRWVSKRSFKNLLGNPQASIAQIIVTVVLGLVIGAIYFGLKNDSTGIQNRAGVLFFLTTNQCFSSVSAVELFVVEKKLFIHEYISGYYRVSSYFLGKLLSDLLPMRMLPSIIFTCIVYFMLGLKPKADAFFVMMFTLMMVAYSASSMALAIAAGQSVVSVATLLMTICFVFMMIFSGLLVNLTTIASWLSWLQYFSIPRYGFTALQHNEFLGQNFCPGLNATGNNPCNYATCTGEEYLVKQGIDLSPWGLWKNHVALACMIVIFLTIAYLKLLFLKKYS
# Cytochrome P450 2C19 (Homo sapiens), sequence (P33261 whole entry, looked up): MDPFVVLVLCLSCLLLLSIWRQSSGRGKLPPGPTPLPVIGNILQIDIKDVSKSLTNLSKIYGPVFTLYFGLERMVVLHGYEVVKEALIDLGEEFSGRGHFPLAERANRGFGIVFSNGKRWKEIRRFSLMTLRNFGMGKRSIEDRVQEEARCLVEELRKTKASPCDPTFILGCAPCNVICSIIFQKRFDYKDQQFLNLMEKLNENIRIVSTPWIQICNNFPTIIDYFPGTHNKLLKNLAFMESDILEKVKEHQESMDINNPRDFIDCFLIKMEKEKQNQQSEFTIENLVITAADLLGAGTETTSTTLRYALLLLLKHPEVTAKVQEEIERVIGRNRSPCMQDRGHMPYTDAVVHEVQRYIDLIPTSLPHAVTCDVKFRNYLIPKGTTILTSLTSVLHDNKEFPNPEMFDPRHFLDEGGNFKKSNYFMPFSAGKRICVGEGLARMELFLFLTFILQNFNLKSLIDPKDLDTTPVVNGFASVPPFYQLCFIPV
compound,measurement,setting,value
CSc1nnc(C(C)(C)C)c(=O)n1N,outcome,[1],inactive
same,outcome,[2],inactive
same,AC50,[3],10.9 µM (active)
same,outcome,[4],inactive
same,outcome,[5],inactive
same,AC50,[6],20 µM (active)
same,outcome,[7],inactive
same,outcome,[8],inactive
same,AC50,[9],20 µM (active)
same,outcome,[10],inactive
same,AC50,[11],4.88 µM (active)
same,outcome,[12],inactive
same,outcome,[13],inactive
CCOP(=S)(OCC)OC(Cl)C(Cl)(Cl)Cl (centres undefined),outcome,[1],inactive
same,outcome,[2],inactive
same,AC50,[3],0.833 µM (active)
same,AC50,[4],4.82 µM (active)
same,outcome,[5],inactive
same,AC50,[6],15.5 µM (active)
same,outcome,[7],inactive
same,outcome,[8],inactive
same,AC50,[9],0.201 µM (active)
same,outcome,[10],inactive
same,AC50,[11],6.19 µM (active)
same,outcome,[14],inactive
same,outcome,[12],inactive
same,outcome,[13],inactive
CCCCOC(=O)c1ccccc1C(=O)O,outcome,[1],inactive
same,outcome,[3],inactive
same,outcome,[15],inactive
same,outcome,[4],inactive
same,outcome,[5],inactive
same,outcome,[6],inactive
same,outcome,[7],inactive
same,outcome,[8],inactive
same,outcome,[10],inactive
same,outcome,[12],inactive
CCOP(=S)(OCC)Oc1ccc2c(C)c(Cl)c(=O)oc2c1,outcome,[1],inactive
same,AC50,[3],1.44 µM (active)
same,AC50,[4],27.3 µM (active)
same,outcome,[16],inactive
same,AC50,[6],0.527 µM (active)
same,outcome,[7],inactive
same,AC50,[9],1.28 µM (active)
same,outcome,[10],inactive
same,outcome,[14],inactive
same,outcome,[13],inactive
COP(=O)(OC)C(O)C(Cl)(Cl)Cl (centres undefined),outcome,[1],inactive
same,outcome,[17],inactive
same,AC50,[4],168 µM (active)
same,outcome,[5],inactive
same,outcome,[7],inactive
same,outcome,[8],inactive
same,outcome,[14],inactive
same,outcome,[18],inactive
CC1=NNC(=O)N(/N=C/c2cccnc2)C1,outcome,[1],inactive
same,outcome,[2],inactive
same,outcome,[3],inactive
same,outcome,[15],inactive
same,AC50,[4],46.4 µM (active)
same,outcome,[5],inactive
same,AC50,[6],5.59 µM (active)
same,outcome,[7],inactive
same,outcome,[9],inactive
same,outcome,[10],inactive
same,outcome,[11],inactive
same,outcome,[12],inactive
same,outcome,[13],inactive
CCOC(=O)CC(SP(=O)(OC)OC)C(=O)OCC (centres undefined),outcome,[1],inactive
same,outcome,[2],inactive
same,AC50,[3],14.4 µM (active)
same,outcome,[15],inactive
same,outcome,[4],inactive
same,AC50,[6],2.38 µM (active)
same,outcome,[7],inactive
same,outcome,[8],inactive
same,AC50,[9],20 µM (active)
same,outcome,[10],inactive
same,AC50,[11],20 µM (active)
same,outcome,[14],inactive
CNC(=O)ON=C(SC)C(=O)N(C)C,outcome,[1],inactive
same,outcome,[2],inactive
same,outcome,[3],inactive
same,outcome,[15],inactive
same,outcome,[4],inactive
same,outcome,[16],inactive
same,outcome,[5],inactive
same,outcome,[6],inactive
same,outcome,[7],inactive
same,outcome,[9],inactive
same,outcome,[10],inactive
same,outcome,[11],inactive
same,outcome,[14],inactive
same,outcome,[12],inactive
